# Source: PubChem
# Sampled rows, rich in hits. Any-hit rate of the full collection: about 10%.
# NS1 function inh = influenza NS1 inhibition; Potency, µM (doses to about 46.1 µM), inactives show at the highest dose activity, positive = more growth; 270,000 compounds, 0.4% hits; AID 2326; calls by dose curve; also: actives are rising curves; nearly all actives have a fitted effect of over 50% in size
#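 A cell-based growth assay was used: compounds that relieve NS1-induced slow growth of budding yeast raise OD600. Assay medium was yeast nitrogen base with ammonium sulphate and -URA supplement, pH 6.0, with 2% galactose.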
# Pf growth 48h = P. falciparum growth inhibition at 48 hours (one generation); P. falciparum luciferase growth in erythrocytes, 48 h; Potency, µM (titrated, usually from 28.7 µM), inactives show at the highest dose activity change, negative = inhibition, most hits filed as inhibitors; 310,000 compounds, 5.9% hits; also: % is scaled to controls: 0 for no effect and ±100 for the full control effect
#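 Parasite viability was followed by luminescence of a genomically integrated firefly luciferase. Cultures held 0.1% parasitemia at 2% hematocrit (final), incubated under 5% CO2 at 37 C.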
# SARS PLP yeast = SARS-CoV PLP inhibition in yeast; S. cerevisiae expressing SARS-CoV PLpro, growth rescue; Potency, µM (doses to about 32.9 µM), for the others: at the top dose activity, positive = growth rescue, most hits filed as activators; 330,000 compounds, 0.19% hits; AID 485353; calls by dose curve; also: 0% is about no effect; nearly all actives have a fitted effect of over 55% in size
# Pf growth 96h = P. falciparum growth inhibition at 96 hours. P. falciparum luciferase reporter growth, 96 h. Potency, µM (top dose mostly 28.7 µM), inactives show top-dose activity change, negative = inhibition, usual class: inhibitors. 320,000 compounds, 6.9% hits. AID 504834; also: % is scaled to controls: 0 for no effect and ±100 for the full control effect
#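 Erythrocytes infected with luciferase-expressing P. falciparum were dispensed at 2% hematocrit and 0.05% parasitemia (final), then incubated with compounds 96 hours at 37 C in 5% CO2. Luminescence after detection reagent addition reported growth.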
# * hit, by the source's call; ? = inconclusive; nt = not tested or not shown; [ ] = another dose, or the depositor's remark. Unless noted, calls follow the shape of the dose curve; as a rule, active = well fitted inhibition curve with a large enough effect; inconclusive = small, poorly fitted or top-dose-only effect, or another doubt; inactive = no such curve, though single readings can be large or run the other way. Potency is read from the fitted curve at half-maximal effect.
SMILES,NS1 function inh,Pf growth 48h,SARS PLP yeast,Pf growth 96h
COc1ccc(N=c2scc(-c3ccc(S(=O)(=O)N4CCOCC4)cc3)n2CCCO)cc1,-51.3%,11.7µM*,1.7%,-16.5%
Cc1cc(C)cc(OCC(=O)Nc2ccncc2)c1,-16.2%,-7.5%,-1.0%,?
CCSc1ccc([C@@H]2[C@H]3C(=O)N(C)C(=O)[C@H]3[C@]3(C(=O)OC)CCCCN23)cc1,nt,11.7µM*,-3.4%,?
CC[C@@H]1OC(=O)[C@H](C)[C@H](O[C@@H]2C[C@](C)(OC)[C@H](O)[C@H](C)O2)[C@H](C)[C@H](O[C@@H]2O[C@@H](C)C[C@@H](N(C)C)[C@@H]2O)[C@](C)(O)C[C@H](C)C(=NOCOCCOC)[C@H](C)[C@H](O)[C@]1(C)O,nt,-5.4%[12.8 µM],nt,1.61µM*
COc1ccc(-n2nc(C(=O)NCC(=O)N3CCN(C)CC3)c3ccccc3c2=O)cc1OC,2.0%,-7.6%,13.4%,129.9%
CCOC(=O)N1CCC(NC(=O)c2ccc3c(c2)sc2nc(-c4cccc(OC)c4)cn23)CC1,?,7.38µM*,23.8%,9.9%
Cc1cccc(N(CC(=O)NC2CCCCC2)C(=O)CCCC(=O)Nc2ccccn2)c1,-13.0%,11.7µM*,-17.3%,-21.8%
C=CCN1C(=S)CC(c2ccccc2)=Nc2ccccc21,-37.6%,?,-14.0%,?
NC(=S)N=Nc1c(O)[nH]c2ccccc12,-8.4%,44.6%,?,?
C=CCn1c(SCc2csc(-c3ccc(Cl)cc3)n2)nnc1-c1ccccc1OC,1.8%,17.9%,5.0%,?
CC(=O)c1ccc(S(=O)(=O)NCCC(=O)NC2CCN(Cc3ccccc3)CC2)cc1,nt,nt,-26.5%,nt
COc1ccccc1N1C(=O)CC(c2ccccc2)CC1=O,nt,16.9%,-0.3%,44.7%
COc1ccc(/C=C/C(=O)NCCN2CCOCC2)cc1OC,nt,32.7%,-0.4%,-6.2%
CC(C)c1ccc(/C=N/NC(=O)c2cc(-c3cccc([N+](=O)[O-])c3)n[nH]2)cc1,2.2%,?,0.1%,?
OC(COC(c1ccc(F)cc1)c1ccc(F)cc1)CN1CCc2ccccc2C1 (stereo not drawn),5.4%,?,5.5%,?
NNC(=O)c1ccc(OCC2CC(c3ccc(Cl)cc3)=NO2)cc1 (stereo not drawn),12.2%,8.28µM*,-0.6%,?
CCCC[n+]1ccn(-c2nc3c([N+](=O)[O-])cccc3n2C)c1,4.0%,13.1µM*,-7.4%,2.08µM*
O=C(CNCc1cccs1)Nc1ccc(OC(F)(F)F)cc1,0.3%,22.4%,-1.6%,10.4µM*
C=CCN(CC=C)C(=O)C1CCN(S(=O)(=O)c2ccc(-n3cnnn3)cc2)CC1,3.5%,2.0%,0.4%,0.9%
COc1ccccc1CCc1nnc(CCC(=O)NCC(C)Oc2cccnc2)o1 (stereo not drawn),-0.4%,20.7%,-0.1%,16.5µM*
CCn1c(NC(=O)c2cccc(Cn3cc(Cl)cn3)c2)nc2ccccc21,-35.7%,10.4µM*,8.1%,?
Cc1cc(Cl)cc(Cl)c1OCCOc1cccc2cccnc12,-53.5%,nt,0.0%,4.15µM*
C=CCC[C@@H](Cc1ccc(F)cc1)C(=O)OC[C@@H](NC(=O)[C@H](CC=C)CC(=O)NCCO)C(C)(C)C,nt,nt,-4.5%,nt
Cc1nnc(NC(=O)NCN2C(=O)C3C4C=CC(C4)C3C2=O)s1 (stereo not drawn),1.9%,?,4.7%,3.7µM*
CCOC(=O)c1sc(=S)n(-c2ccc(OC)cc2)c1C,-1.6%,13.1µM*,0.1%,?
SMILES,NS1 function inh,Pf growth 48h,SARS PLP yeast,Pf growth 96h
COc1ccc(C)cc1S(=O)(=O)Nc1ccc2c(c1)N(C(C)=O)CCC2,nt,?,1.3%,?
COc1ccc(NC(=S)NNC(=S)Nc2cccc(C(F)(F)F)c2)cc1,0.2%,?,-1.5%,?
CC1CC(N(C(=O)c2ccco2)c2ccccc2)c2ccccc2N1C(=O)c1ccco1 (stereo not drawn),-1.6%,nt,11.0%,?
CCOC(=O)C1(Cc2ccccc2C)CCCN(S(=O)(=O)CC)C1 (stereo not drawn),-14.9%,0.0%,-8.6%,?
Cc1nc2c(c(=O)n1CCC1=CCCCC1)c1nc3ccccc3nc1n2/N=C/c1ccccc1,-2.3%,nt,17.8%,-6.0%
O=C(CN1CCN(c2ccccc2O)CC1)Nc1ccccc1C(=O)NCCc1ccccc1,nt,-84.4%,0.0%,0.3%
CCCn1c(N)c(N2CCCCC2)c(=O)n(CC(=O)Nc2ccccc2)c1=O,0.8%,nt,10.7%,-2.2%
COc1ccc(/C=C/C(=O)Nc2ccccc2C(N)=O)cc1S(=O)(=O)N1CCOCC1,nt,?,0.8%,4.15µM*
Cc1cc(NC(=O)c2ccccc2[N+](=O)[O-])ccc1Br,nt,69.2%,-6.1%,?
Cc1cc(NCc2ccc3c(c2)OCO3)n2nc(C)nc2n1,-1.5%,-4.2%,1.7%,0.37µM*
Cc1ccc(NC(=O)CNCc2cccs2)cc1Br,-3.3%,7.2%,0.4%,0.0%
COc1ccc(NC(=O)c2cc(-c3ccco3)on2)cc1,nt,443.2%,-0.2%,?
COc1ccccc1-c1nnc2sc(COc3ccccc3)nn12,-30.1%,?,-6.5%,-15.1%
Cc1ccc2nc(/C(C#N)=C\c3cc(C)n(-c4cccc([N+](=O)[O-])c4)c3C)[nH]c2c1,17.8%,nt,-3.4%,3.29µM*
O=C(Nc1ccnn1C1CCN(C(=O)c2cnsn2)CC1)c1cccc(F)c1,3.0%,-5.1%,-2.4%,?
CCc1ccc(C(=O)CSc2nc3ccccc3c(=O)[nH]2)cc1,-5.1%,nt,-6.9%,10.4µM*
CN(C)C(=S)SSC(=S)N(C)C,8.6%,0.849µM*,-27.3%,0.757µM*
CCOC(=O)C1CCCN(C(=O)c2cc(Cl)ccc2NC(=O)C2=C(C)OCCS2)C1 (stereo not drawn),-1.5%,13.1µM*,0.5%,0.9%
Cc1ccc(-n2c(SCC(=O)N3CCN(c4ccccn4)CC3)nnc2N2CCCC2)cc1,nt,9.28µM*,-1.0%,8.28µM*
COc1ccccc1OCCNC(=O)CSC(=S)N1CCCC1,nt,5.6%,-0.6%,-17.0%
COc1ccccc1N1CCc2c(C)nc3c(OC)cccc3c21,-2.6%,13.1µM*,3.7%,?
Cc1cccc(CNC(=O)CCc2nnc(C3CCCCC3)o2)c1,-0.6%,57.2%,-1.0%,?
CC(=O)NC(c1cc(Cl)c2cccnc2c1O)C(C)C (stereo not drawn),nt,3.7µM*,0.7%,10.4µM*
Cc1ccc(S(=O)(=O)N2CCN(C(=O)c3ccc(N4CCCCC4)c([N+](=O)[O-])c3)CC2)cc1,7.4%,?,4.4%,10.4µM*
CCOC(=O)c1ccc(NC(=O)c2nc[nH]c2C(=O)N2CCN(C(=O)OC(C)(C)C)CC2)cc1,-2.4%,13.1µM*,1.9%,?
CCOc1ccccc1N1CCN(C(=O)c2cc3cc(OC)ccc3[nH]2)CC1,9.6%,?,-2.8%,?
